Screening results as filed in PubChem.
Rows were chosen to be rich in hits. Some 7.3% of all compounds tested hit in one or more screens of this group.
HCV inh – HCV inhibition | Potency, µM (top dose mostly 41.8 µM), for the others: at the top dose activity change, negative = inhibition, usual class: inhibitors | 3.4% of 340,000 active | Huh7.5.1 HCVcc-Cre infection, luciferase reporter, 44 h; also: potency is read from the fitted curve at half-maximal effect
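1,000 cells/well; 4 h culture; + compound; + HCVcc-Cre (~0.5 moi); 44 h; luciferase substrate, RT 15 min; read 15 sec.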
AmpC inh detg – AmpC beta-lactamase inhibition with detergent present. P00811. AmpC hydrolysis of nitrocefin, absorbance 480 nm, 0.01% Triton. Potency, µM (doses to about 114 µM), for inactives: at the top dose activity change, negative = inhibition, actives largely listed as inhibitors. 0.041% of 370,000 active. AID 485294;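 also: potency is read from the fitted curve at half-maximal effect; 0% = no-compound wells and -100% = no-enzyme wells; nearly all actives have a fitted effect of over 25% in size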
Target sequence (P00811 whole entry, looked up): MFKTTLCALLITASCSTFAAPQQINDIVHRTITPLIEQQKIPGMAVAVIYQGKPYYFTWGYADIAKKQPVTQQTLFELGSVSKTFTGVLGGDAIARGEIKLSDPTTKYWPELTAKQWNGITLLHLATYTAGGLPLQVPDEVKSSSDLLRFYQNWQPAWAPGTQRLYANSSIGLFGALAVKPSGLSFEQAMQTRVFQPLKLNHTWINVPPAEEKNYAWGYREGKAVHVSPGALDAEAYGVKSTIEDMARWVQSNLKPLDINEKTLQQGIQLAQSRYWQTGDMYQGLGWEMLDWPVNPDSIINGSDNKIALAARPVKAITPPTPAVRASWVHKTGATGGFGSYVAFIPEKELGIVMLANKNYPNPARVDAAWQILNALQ
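20 mM phosphate pH 7.0 + 0.01% (detergent screen) or 0.0001% Triton X-100; 5.3 nM AmpC reagent; cpd preinc 15 min RT; nitrocefin (800 uM stock) to start; A480 q20 s × 4 min; Activity was normalised to no-enzyme and no-compound control wells.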
AmpC no deterg – AmpC beta-lactamase inhibition without detergent; Potency, µM (series often up to 57.1 µM), for the others: at the top dose activity change, negative = inhibition, usual class: inhibitors; 0.52% of 330,000 active; AmpC nitrocefin hydrolysis, absorbance 480 nm, 0.0001% Triton; P00811;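 also: potency is read from the fitted curve at half-maximal effect; plate controls were no compound for no effect and no enzyme for full effect; nearly all actives have a fitted effect of over 20% in size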
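20 mM phosphate pH 7.0 + 0.01% (detergent screen) or 0.0001% Triton X-100; 5.3 nM AmpC reagent; cpd preinc 15 min RT; nitrocefin (800 uM stock) to start; A480 q20 s × 4 min; Activity was normalised to no-enzyme and no-compound control wells.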
HCMV inh – inhibitors of human cytomegalovirus | HFF cells, HCMV-luciferase reporter, 72 h; stronger effect = lower value | activity change, negative = inhibition, % at 57.5 µM | 4.5% of 410,000 active | AID 1259415; in the data active = activity change below about -60%; inconclusive = no clear call, values can overlap the other calls; inactive = above about -39%
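After 16 h attachment at 37C, HFF cells received test compound and HCMV-luciferase (1 PFU/cell); reporter luminescence read 72 h later, data normalized against buffer-only and known inhibitor Salinomycin.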
FMDV antiviral – foot and mouth disease virus antiviral activity; Potency, µM (titrated, usually from 57.9 µM), without a hit: at the top dose activity change, negative = inhibition, actives largely listed as inhibitors; 1.2% of 410,000 active; AID 1159524; FMDV antiviral cell-based qHTS; calls by dose curve; tested in HEK293T cells; also: read-out not given here; potency is read from the fitted curve at half-maximal effect; nearly all actives have a fitted effect of over 45% in size
* = called active by the depositor; ? = inconclusive; / = no result shown; + = active, no number; ! = not active in a repeat; [ ] = remark or other dose. Unless noted, calls follow the shape of the dose curve; as a rule, active = well fitted curve in the direction sought with a large enough effect; inconclusive = small, poorly fitted or top-dose-only effect, or another doubt; inactive = no such curve, though single readings can be large; an effect the other way counts as inactive or inconclusive. Unless noted, % is scaled to controls: 0 for no effect and ±100 for the full control effect.

SMILES	HCV inh	AmpC inh detg	AmpC no deterg	HCMV inh	FMDV antiviral
CC(=O)c1cccc(NC(=O)CCn2c(=S)oc3ccccc32)c1	?	-6.0%	-22.8%	-34.6	36.5%
O=C(/C=C/c1ccc(F)cc1)Nc1ccc(S(=O)(=O)N2CCOCC2)cc1	?	0.6%	-23.0%	-38.6	-21.6%
OC(c1ccco1)c1nc(-c2ccc(F)c(Cl)c2)cs1 (centres undefined)	/	/	/	-64.7*	37.5%
Cc1onc(-c2c(F)cccc2Cl)c1C(=O)OCc1nnc(-c2ccccc2)o1	-7.9%	9.0%	-22.3%	-25.4	-29.8%
O=C(c1cnsn1)N1CCOc2ccc(C(O)C(c3ccccc3)c3ccccc3)cc2C1 (centres undefined)	/	/	/	/	-18.2%
COc1ccc(CCNC(=S)N2CCN(S(=O)(=O)c3ccc(C)cc3)CC2)cc1	?	-12.6%	-25.8%	-98.0*	7.4%
O=C(O)c1ncn(Cc2ccc(Br)cc2)c1C(=O)O	15.0%	0.6%	-12.4%	?	35.5µM*
CCN(C(=O)c1ccc(=O)[nH]c1)c1c(N)n(Cc2ccccc2)c(=O)[nH]c1=O	9.6%	5.0%	0.7%	-39.8	-7.3%
Cc1cccc(NC(=O)c2cc(S(=O)(=O)N3CCc4ccccc43)ccc2F)c1C	/	-3.4%	/	15.0	-7.8%
Cc1ccc(NC(=O)CCCN2C(=O)COc3ccc(C)cc32)c(Cl)c1	/	-2.9%	/	11.3	-21.0%
COc1cccc(-n2cnnc2SCC(=O)NC2CC2)c1	-2.6%	-7.8%	-21.1%	-18.3	-12.5%
Cn1nnnc1SCc1nc2scc(-c3ccccc3)c2c(=O)[nH]1	-29.8%	4.0%	-50.4%	12.3	?
CN(CC(=O)Nc1ccc(Cl)c(C(F)(F)F)c1)C(=O)C1(c2ccccc2)CC1	?	?	-7.0%	7.9	-22.2%
CCc1ccc(Sc2cc(C(=O)NCCCN3CCCC(C)C3)c3ccccc3n2)cc1 (centres undefined)	/	7.2%	/	-60.5*	5.0%
C/C(=N\NC(N)=S)C1C2C3CC4C5CC(C42)C1C53 (centres undefined)	?	7.3%	-22.1%	-62.4*	-7.9%
CCOc1ccc(NC(=O)COC(=O)c2cc([N+](=O)[O-])ccc2N2CCOCC2)cc1	?	1.6%	-5.0%	-25.5	-23.6%
Cn1nnnc1SCc1nc2scc(-c3ccc(Cl)cc3)c2c(=O)[nH]1	?	-8.5%	-51.1%	-69.8*	-19.1%
Cc1ccc(-n2[nH]c(C)c(/C=N/Nc3ccc([N+](=O)[O-])cc3[N+](=O)[O-])c2=O)cc1	?	-12.5%	-22.2%	?	7.94µM*
COc1ccc(OCCN2CCC(C(=O)NC(c3ccccc3)c3ccc4ccccc4n3)CC2)cc1 (centres undefined)	/	/	/	/	-4.5%
O=C(Nc1ccc(Cl)c(S(=O)(=O)N2CCOCC2)c1)c1ccc(OCC2CCCO2)cc1 (centres undefined)	?	-0.5%	75.2%	/	7.94µM*
COc1ccc(OC)c(-n2c(=S)[nH]c3cc(C(=O)N4CCN(c5ccccc5)CC4)ccc3c2=O)c1	20.3%	1.0%	61.3%	-27.1	-10.1%
CC(C)Sc1sc(C(=O)O)c(-c2ccc(Cl)cc2)c1C#N	10.2%	5.6%	-12.4%	-14.2	-2.3%
CC(=O)OCC(=O)Nc1ccc(SC(F)F)cc1	18.2%	5.9%	-16.6%	-12.1	-1.0%
Cc1nc(-c2ccc(O)c(O)c2)cs1	?	1.4%	-21.5%	29.9	12.7%
CCC(=O)NC(c1ccc(C)cc1)c1cc([N+](=O)[O-])c2cccnc2c1O (centres undefined)	?	-11.7%	-24.4%	-97.5*	?
SMILES	HCV inh	AmpC inh detg	AmpC no deterg	HCMV inh	FMDV antiviral
CCCNC(=O)c1ccccc1C(=O)NC1(C(=O)NCCC)CCCC1	10.6%	-9.9%	-3.4%	-18.3	-6.6%
Cc1cc(C)cc(NC(=O)c2cnn(-c3ccc(C)c(C)c3)c2C2CCNCC2)c1	/	-3.0%	/	-92.6*	-17.0%
CCN(CC)CCNC(=O)c1cc(-c2ccc(Br)s2)nc2ccccc12	12.6µM*	?	143.3%	-93.6*!	-6.8%
CCNc1oc(COc2cccc(C)c2)nc1C#N	-22.6%	?	-6.0%	64.3	63.6%
CCCOc1cc(N(CC)CC)ccc1/C=C(/C#N)c1nc2ccc(C)cc2[nH]1	?	5.1%	-50.6%	?	?
NC(=S)N/N=C/c1cccc(O)c1O	?	1.7%	-8.5%	-100.4*	24.4%
CCCNC(=O)c1cccc(Cn2nc(C)c(Br)c2C)c1	?	?	11.2%	25.0	-18.7%
COc1ccc(CCNC(=O)C(C)n2nc(C)c3c(C)n(-c4ccc(C)cc4)nc3c2=O)c(OC)c1 (centres undefined)	3.16µM*	-0.4%	43.0%	-98.0*	?
OC(c1cccnc1)c1ccc2c(c1)CN(Cc1ccc(-c3ccccc3Cl)o1)CCO2 (centres undefined)	/	/	/	/	2.5%
CCCN(C(=O)COc1cc(=O)n(CC)c2ccccc12)c1ccc(C(C)C)cc1	/	-13.7%	/	-102.1*	?
O=[N+]([O-])c1ccc(N2N=C(c3ccccc3)CC2c2ccccc2O)cc1 (centres undefined)	/	4.5%	-10.9%	-63.4*	/
CCOC(=O)c1cc(-c2ccccc2)n(-c2cccc(C(=O)Nc3cccc(F)c3)c2)c1C	/	7.4%	/	+	-13.6%
Cc1ccc(CN2CCC(NC(=O)c3ccccc3)CC2)cc1	-24.8%	-6.2%	-13.5%	-15.3	-9.6%
COc1ccc(C(=O)NC(=S)Nc2cccc(S(=O)(=O)N3CCOCC3)c2)cc1	14.1µM*	1.5%	-17.3%	-32.3	0.0%
Cc1cccc2c1c1ccc3c(c1n2C)C(=O)C=CC3=O	-18.4%	4.8%	-52.4%	3.3	14.1µM*
COc1cc(C2c3cc4c(cc3OC(NNC(N)=O)C2C)OCO4)cc(OC)c1OC (centres undefined)	?	/	/	-86.3*	-14.0%
COc1ccc(/C=N/Nc2ccccn2)cc1OC	-12.1%	3.0%	-21.5%	112.8	13.3%
O=S(=O)(Cc1ccc(Cl)cc1)Nc1ccc(Cl)cn1	18.0%	-4.9%	-29.3%	-100.5*	2.9%
Cn1c(N)c(C(=O)COC(=O)c2cc(C(F)(F)F)nc3ccccc23)c(=O)n(C)c1=O	-6.0%[8.37 µM]	-4.9%	-8.0%	12.0	/
O=C(Nc1ccc(F)c(Cl)c1)Nc1csc2ccccc12	?	8.3%	-45.9%	-98.4*	10.3%
Cc1ccc(C(=O)Nc2c3c(nn2-c2ccccc2)CS(=O)(=O)C3)cc1C	/	-15.0%	-37.8%	?	6.0%
COc1ccc(CCNc2ncnc3c2nnn3C)cc1	/	1.6%	/	-31.7	-39.5%
CCCc1nc(SCC(=O)O)c2sc(=S)n(-c3ccccc3)c2n1	-2.7%	-3.2%	-12.8%	-3.7	-16.8%
CCc1ccc(NC(=O)Cn2nc(C)n3cccc3c2=O)cc1	5.2%	-1.9%	-4.6%	-7.5	-5.9%
